Compound activity (PubChem BioAssay)
PostGolgi ctrl = inhibits growth of the yeast control strain; efflux-deficient yeast background strain, growth absorbance A615, 16 h; inhibition, % at 10 µM; 5% of 98,000 active; AID 738
PostGolgi yeast = growth inhibition of a yeast mutant, post-Golgi transport screen; post-Golgi transport phenotypic cell assay; inhibition, % at 10 µM; 0.9% of 98,000 active;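 further: yeast cells grown in 1536-well plates; yeast grown about 18 h at 30C before absorbance read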
Cav3 T inh = human Cav3.2 channel inhibition, primary screen. 4% of 100,000 active. O95180. B-score at 10 µM. Cav3.2-expressing cells, Fluo-4 calcium fluorescence FDSS; stronger effect = lower value;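 active means single-dose well whose peak fluorescence ratio is a statistical outlier from its plate by either plate-standardised score or position-corrected B-score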
Smad3 FoxH1 inh = inhibitors of human Smad3 transcription factor binding. P84022. TR-FRET Smad3/Dy647-FoxH1 peptide binding, europium anti-His. inhibition, % at 25 µM. 0.29% of 88,000 active. AID 630;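 active means compounds that reduce the energy-transfer binding signal between the protein and its labelled peptide by more than half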;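 further: 0% = Smad3 plus labelled peptide maximal FRET and 100% = peptide-only background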
TNAP act mid DEA = activators of human TNAP at intermediate phosphate acceptor; 64,000 tested, under 10 active; P05186; AID 813; purified TNAP, CDP-star luminescence, 100 mM DEA, 30 min; stronger effect = higher value; scale: 0 levamisole-inhibited, 1 vehicle-only enzyme; activation factor at 20 µM;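 active means activation factor of at least 2 at 20 µM, relative to controls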
hDAT+cocaine = modulates human dopamine transporter uptake under cocaine; Q01959; LLC-PK1 hDAT cells, [14C]-dopamine uptake with cocaine IC80; actives deviate in either direction; B-score at 10 µM; 1.3% of 110,000 active;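 active means Z score or B-score, a plate-position-corrected score, falls beyond the plate's 99.7% confidence bounds, in either direction; inactive means both scores lie inside the 99.7% bounds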;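 further: scored against the spread of the other compound wells on the same plate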
Target sequence (Q01959 whole entry, looked up): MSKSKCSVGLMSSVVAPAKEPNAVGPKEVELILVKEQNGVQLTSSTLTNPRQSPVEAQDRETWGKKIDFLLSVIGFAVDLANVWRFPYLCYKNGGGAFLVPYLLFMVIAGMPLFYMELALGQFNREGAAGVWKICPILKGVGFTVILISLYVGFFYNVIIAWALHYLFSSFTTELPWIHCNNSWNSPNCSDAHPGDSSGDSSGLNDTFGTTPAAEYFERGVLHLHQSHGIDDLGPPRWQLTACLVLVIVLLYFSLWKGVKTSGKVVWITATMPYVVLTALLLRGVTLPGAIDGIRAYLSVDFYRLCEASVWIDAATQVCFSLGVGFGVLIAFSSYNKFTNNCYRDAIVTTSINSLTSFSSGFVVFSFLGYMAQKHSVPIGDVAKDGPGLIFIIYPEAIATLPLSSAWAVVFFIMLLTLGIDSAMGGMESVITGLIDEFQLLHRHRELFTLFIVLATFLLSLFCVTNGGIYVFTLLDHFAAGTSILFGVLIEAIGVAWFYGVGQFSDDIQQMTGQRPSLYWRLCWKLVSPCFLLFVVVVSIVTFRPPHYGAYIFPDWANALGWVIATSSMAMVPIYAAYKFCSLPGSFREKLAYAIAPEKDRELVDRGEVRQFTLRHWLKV
* = called active by the depositor; / = no result shown. Compounds with a hit are over-represented: about 8.7% of the library has one in this group of screens. Unless noted, no stated cut-off is given here; in the data, active means inhibition above about 30%; inactive means the rest.

SMILES	PostGolgi ctrl	PostGolgi yeast	Cav3 T inh	Smad3 FoxH1 inh	TNAP act mid DEA	hDAT+cocaine
COc1ccc(OC)c(NC(=O)C2CCN(c3nc(C)cc(C)n3)CC2)c1	37*	1	-0.57	2	1	-0.17
Cc1nn(C(C)C(=O)NCc2ccccc2Cl)c(=O)c2c1sc1ccccc12 (configuration not stated)	55*	-13	-0.69	-9	/	-0.037
CC(C)C(c1nnnn1C(C)(C)C)N1CCN(c2cccc(Cl)c2)CC1 (configuration not stated)	90*	6	-3.2	2	0.9	-0.49
Cc1cc(C)nc(SCc2nnc(SCC(=O)Nc3nc(-c4ccccc4)cs3)n2-c2ccccc2)n1	-9	-8	-8.4*	11	/	1.2
Cc1nn(Cc2ccc(C(=O)Nc3ccccc3C(F)(F)F)o2)c(C)c1Br	34*	1	-2.4	2	/	-0.29
COc1ccc(CCNC(=O)c2ccc(N3CCCC3=O)cc2)cc1	5	3	0.23	/	/	-1
C=CCNC(=O)c1cccn1-c1ccsc1C(=O)OC	0	-12	0.11	/	/	0.48
Cc1ccc(Cn2c(C(CO)Nc3nc(-c4ccc(F)cc4)cs3)nc3ccccc32)cc1 (configuration not stated)	/	/	-0.59	/	/	1.6
O=C(O)C1C2CCC(O2)C1C(=O)NCCC1=CCCCC1 (configuration not stated)	30*	-2	0.36	14	0.8	-1.2
Cc1noc(C)c1COC(=O)CN(C)S(=O)(=O)c1ccc(Cl)cc1	0	8	1.3	3	0.9	-0.41
CC(C)CCOc1ncnc2c1sc1nc3c(cc12)CSC(C)(C)C3	/	/	-0.43	4	/	-0.086
O=C(CN1CCN(S(=O)(=O)c2ccc(Br)cc2)CC1)Nc1ccccc1F	54*	-14	-2.5	1	1	-1.5
CCOc1ccc(CCNC(=O)c2ccc(N3CCCC3=O)cc2)cc1OCC	3	21	0.06	-14	/	-7.7*
CS(=O)(=O)N1CCN(c2nnc(-c3ccccc3)c3ccccc23)CC1	10	0	0.026	-3	0.9	1.1
COc1ccc(/C=C/C(O)=C2/C(=O)N(C)C3(C)CC2c2ccccc2O3)cc1 (configuration not stated)	26	1	-5*	14	0.9	0.014
COc1cc(OC)cc(-c2nc(N)n[nH]2)c1	8	-6	-0.68	-5	0.9	-0.25
O=C(Nc1ccc(OCC(=O)N2CCC(Cc3ccccc3)CC2)cc1)c1ccco1	19	0	-7.2*	/	/	1.1
CCNC(=O)COc1ccc2ccccc2c1	1	6	0.66	3	0.9	0.45
COc1cc2c(cc1OC)C(c1cccs1)CC(=O)N2 (configuration not stated)	-2	1	0.7	1	0.9	0.25
CCCN(CCC)c1nc2ccccc2n2c(C)nnc12	45*	10	-4	6	0.9	-0.0073
OCCN(CCO)CC(O)COCCC12CC3CC(CC(C3)C1)C2 (configuration not stated)	8	-9	0.68	11	/	-0.73
O=C(NC1CCCC1)C(c1ccsc1)N(Cc1ccco1)C(=O)Cc1cccs1 (configuration not stated)	21	-7	-6.9*	3	0.9	-0.29
Oc1cc(CN2COc3ccccc32)c(O)cc1CNC1CCCCC1	/	/	/	74*	/	/
CCOc1ccccc1-n1c(SCC(=O)Nc2nccs2)nnc1-c1ccoc1C	19	-6	-7.2*	-5	0.9	2.3
Nc1c(C(=O)Nc2ccccc2F)sc2nc(Cc3ccccc3)cc(C(F)(F)F)c12	-4	18	-3.4*	/	/	0.08
SMILES	PostGolgi ctrl	PostGolgi yeast	Cav3 T inh	Smad3 FoxH1 inh	TNAP act mid DEA	hDAT+cocaine
CC(C)n1cnc2c(Nc3ccc(C(=O)O)cc3)nc(Cl)nc21	/	/	1.2	/	/	-4*
O=C(Nc1cccc2cccnc12)c1ccc2c(c1)OCCO2	20	4	-4.5*	0	/	1.4
CCOc1ccccc1N(CC(=O)Nc1cc(OC)ccc1OC)S(C)(=O)=O	-1	3	0.26	9	/	-9.1*
CCn1c(SCC(=O)N(C(C)C)C(C)C)nnc1-c1cc2ccccc2cc1O	46*	2	0.44	-2	0.9	-0.67
Cc1ccc(C(=O)NCc2cccs2)cc1S(=O)(=O)N1CCCCC1	9	1	-0.78	6	0.9	-0.34
O=c1[nH]c2cc3c(cc2cc1CN(Cc1ccc2c(c1)OCO2)Cc1nnnn1CC1CCCO1)OCO3 (configuration not stated)	18	-2	-0.031	-7	/	0.043
C=CCc1ccccc1OCC(O)CN1CCN(c2ccccc2F)CC1 (configuration not stated)	11	6	-2.4	/	0.9	-0.14
CC(=O)NNc1cc(N2CCOCC2)nc(N2CCOCC2)n1	/	/	0.4	/	/	-0.62
Cc1noc(C)c1CSc1nc2sc3c(c2c(=O)n1C)CCCC3	40*	0	-1.1	2	/	0.85
c1ccc(CSc2nnnn2-c2ccc3c(c2)OCCO3)nc1	-1	4	1.5	-5	0.9	-0.2
CCOc1ccc(NC(=O)CCC(=O)OC)cc1	4	24	1.1	5	0.9	-0.46
CCOC(=O)CSc1ncc(OC)c(Sc2ccc(Cl)cc2)n1	23	24	-11*	/	/	-0.45
COc1ccc2nc(NC(=O)C3CCN(S(=O)(=O)c4cccnc4)CC3)sc2c1	17	2	1	-12	/	0.64
CCCOC(=O)c1ccc(Oc2c(-c3ccc(OC)cc3O)n[nH]c2C)cc1	5	-7	-1.3	4	1.1	-0.25
Cc1nc(-c2cccc(NS(=O)(=O)c3ccc4ccccc4c3)c2)cs1	39*	8	-2.4	-4	/	0.35
COc1cccc(/C=N/NC(=O)CSCC(=O)Nc2ccccc2)c1O	6	1	-1.5	/	/	0.63
O=C(CN1C(=O)CCS(=O)(=O)c2ccccc21)Nc1ccc2c(c1)OCCO2	-2	4	-0.033	4	1	-1.2
Cc1ccc2nc(NCC(=O)O)nc(-c3ccccc3)c2c1	5	-3	-1.7	/	/	0.078
CCCn1c(Cc2ccccc2)nnc1SCC(=O)N1CCOCC1	30*	6	0.33	17	/	-0.034
CC(C)C(=O)NC(Nc1cccc2cccnc12)C(Cl)(Cl)Cl (configuration not stated)	7	15	-5.1*	/	/	-1.7
Cc1ccc(NC(=S)NNC(=O)c2cn(C)nc2C)cc1	-2	0	-0.54	/	/	-1.1
CCOc1ccc(N2C(=O)CC(N3CCN(C(=O)CN4CCCC4)CC3)C2=O)cc1 (configuration not stated)	4	4	-0.62	4	0.9	-0.078
CSc1nc(NCc2ccco2)c2c3c(sc2n1)CN(C)CC3	4	3	1.3	9	1	0.29
CC1CCCCC1NC(=O)c1ccc(S(=O)(=O)NCc2ccco2)cc1 (configuration not stated)	-3	-3	-0.44	11	0.9	0.028
Cc1cc(Nc2ccc(F)cc2C)n2ncnc2n1	6	-1	1.2	-2	1	-0.29
O=C(CN1CCOCC1)NCC12CC3CC(CC(C3)C1)C2	37*	1	1.2	-2	0.9	-0.81
